About 13,000 (27%) of roughly 48,000 compounds showed an effect of 50% or more. The list shows a part of the results.
test system: Wolbachia pipientis; test: Anti-Wolbachia Cell-Based Screen; format: functional; design: scale not given: in the data most compounds retested in dose-response had high values; conditions: 5 µM

SMILES | Percent Effect [%]
O=C(NCC1CC(=O)N(CCc2ccccc2)C1)c1ccc[nH]1 (stereo not given) | -4.58
Cc1ncsc1C(=O)NCC1CCC2(CCNCC2)CO1.Cl (stereo not given) | -19.17
CN(C)S(=O)(=O)N1CCCC(c2cccc(Cc3ccc(F)cc3)n2)C1 (stereo not given) | 101
CC(C)(C)c1ncc(C(=O)N2CCC(N3CCSCC3)CC2)c(O)n1 | -20.12
CCC(=O)N1CC[C@H]2C(=O)N(Cc3ccc(OC)cc3)CCO[C@H]2C1 | 5.242
CCS(=O)(=O)N1CCC2(CC1)CN(Cc1ccccn1)C(=O)CO2.O=C(O)C(F)(F)F | -5.616
Cc1ccc2nc(CNCCCOc3ccccc3)cc(O)c2c1 [UCSF924] | -20.67
O=S(=O)(Cc1ccccc1F)NCCCN1CCCCC1 | -1.108
Clc1cc(CN2CCCC(Cn3cncn3)C2)c2ncccc2c1 (stereo not given) | -5.34
Cc1ccc(CN2CCc3ncnc(-c4ccoc4)c3CC2)o1.O=C(O)C(F)(F)F | 105.9
COCCCNC(=O)CN(C)C(C)c1nc(C(C)C)no1 (stereo not given) | 126.4
Cn1c(NC(=O)CNC(=O)C2CC2)nc2cc(Cl)ccc21 | -0.3531
Cc1ccccc1CN1CCCN(S(=O)(=O)N(C)C2CCCCC2)CC1 | -4.096
Cc1nn(C)c2nc(N(CCN(C)C)CC3CCCO3)sc12 (stereo not given) | 2.651
Cc1nc(N(C)C/C=C/c2ccccc2)c2cnn(C)c2n1 | 1.614
COc1ccc(C)cc1CC(=O)Nc1cc(C)n[nH]1 | 4.97
Cc1oc(C)c(C(=O)NCc2ccccc2S(=O)(=O)N(C)C)c1C | -1.431
CCCn1cnnc1CNC1CCSC1 (stereo not given) | 5.781
O=C(c1ccc(OCC2CC2)cc1)N1CCOCC1c1ncon1 (stereo not given) | -1.778
Cc1cnc(N2CCC[C@@H]3CN(S(C)(=O)=O)C[C@@H]32)nc1 | 11.33
Cc1ccccc1[C@@H]1CN(C(=O)c2ccc3[nH]nnc3c2)C[C@H]1C(=O)O | 1.706
OCCOc1cc(F)ccc1NCc1nc(-c2cccs2)no1 | 14.46

SMILES | Percent Effect [%]
COc1ccc(-c2noc(C(CC(C)C)N3CCCCC3=O)n2)cn1 (stereo not given) | 9.971
CN1C(=O)CO[C@H](c2ccc(NC(=O)c3cccc(F)c3)cc2)[C@H]1CO | 11.75
c1cncc(N2CCCn3nnc(CN4CCOCC4)c3C2)c1 | 107.9
Cn1ccnc1CN(Cc1ccccn1)Cc1ccccc1Cl.O=C(O)CC(O)(CC(=O)O)C(=O)O | 93.9
Cc1ccc(CN2CCC[C@]3(C(=O)O)CN(CC4CC4)C[C@@H]3C2)s1.O=C(O)C(F)(F)F.O=C(O)C(F)(F)F | 98.43
Cc1nc(N2CCC3(CCCN(C(C)C)C3=O)C2)c2sccc2n1 (stereo not given) | -8.987
CCOC(=O)C1=NOC(Cc2cc(OC)c3c(c2)OCO3)C1 (stereo not given) | 92.3
Cn1ncc2c(NCCCOc3cccnc3)nc(C3CCCC3)nc21 | 15.74
Cc1ccc(C(=O)N(C)Cc2c(C)noc2C)c(=O)[nH]1 | 0.555
Cn1nc(COc2cccnc2)c2c1CCN(c1ncccn1)C2 | 87.22
COCc1ncn(Cc2nc(-c3ccco3)oc2C)n1 | -24.79
CCN(CC)C(=O)Cc1csc(C(C)C)n1 | -7.822
CCc1[nH]c2c(CNc3cncc(C(=O)OC)n3)cc(C)cc2c1C | 11.12
CCOC(=O)N1CCC(C(=O)Nc2nnc(C(F)(F)F)[nH]2)CC1 | 5.698
COCCNC(=O)[C@H]1CN(Cc2scnc2C)C[C@H]2OCC[C@@H]12.O=C(O)C(F)(F)F.O=C(O)C(F)(F)F | -9.051
O=C(NCC(O)COc1ccc(F)cc1)C1(c2ccc(F)cc2)CC1 (stereo not given) | 2.033
COc1cc(Cl)c(C)cc1-n1nnc(C(=O)O)c1-c1ccncc1 | -11.88
CN(Cc1nncn1C)C(=O)c1cc(COc2ccccc2)[nH]n1 | -18.45
O=C(c1cc(Br)ccc1-n1cnnn1)N1CCCCC1 | 184.2
COc1ccccc1OCCNc1snc(Cl)c1C#N | -4.663
COc1c(CNCc2cccc(Cn3ccnc3C)c2)c(C)nn1C.Cl | 162.7
NC(=O)c1ccnc(N2CCN(Cc3ccc(F)cc3Cl)CC2)c1 | 9.794

SMILES | Percent Effect [%]
CCc1nc(CN2CCCN(c3ncnc4ccsc34)CC2)no1 | -84.77
N#Cc1ccc(CCC(=O)N2CCCC(n3cncn3)C2)cc1 (stereo not given) | 122.1
C[C@@H]1C[C@H]2CN(C(=O)C3=CCCC3)C[C@H]2O1 | -41.87
O=C(NCC1CC1)c1cc(C2CC2)nc2onc(C3CCCNC3)c12 (stereo not given) | 103.5
Cc1occc1C(=O)N1CCC2(CCC(=O)N(CC(N)=O)C2)CC1 | 0.6674
CN1CCN(Cc2cccnc2)C2(CCN(c3ncc(F)cn3)C2)C1=O.O=C(O)C(F)(F)F.O=C(O)C(F)(F)F (stereo not given) | -9.065
O=C(c1cnc2ccccn12)N1CCCC(c2ccn[nH]2)C1 (stereo not given) | 107.7
Cc1nn(C)c(C)c1C1CCCN1C(=O)c1ccc(Cl)o1 (stereo not given) | -7.187
N#Cc1cccc(C(=O)N2CC(c3nc(-c4ccc[nH]c4=O)no3)C2)c1 | 9.318
CCc1nc(C2CCCN(C(=O)c3ccc(F)cc3)C2)no1 (stereo not given) | 103.7
Cc1cc(C)n(CC2CCCN2Cc2c(C)noc2C)n1 (stereo not given) | 3.056
CC1=N[C@@]2(CC[C@@H]3CN(CC(=O)N(C)C)C[C@@H]32)C(=O)N1CC(C)C.O=C(O)C(F)(F)F | 6.41
CO[C@@H]1CCN(Cc2c(C)noc2C)[C@@H]2CN(Cc3ccco3)C[C@@H]21.O=C(O)C(F)(F)F.O=C(O)C(F)(F)F | 102.8
O=C(C1CCC1)N1CCCC(c2cccc(-n3ccnc3)n2)C1 (stereo not given) | 120
CCc1nc(CN2CCCN(CC(=O)Nc3cccnc3)CC2)no1 | 22.91
CCc1ccc(CNC[C@H]2C[C@@H](CO)N(C)[C@H]2c2ccccc2F)o1 | -16.71
Cc1cc(CN2CCC(CNC(=O)Cc3ccc(F)cc3)C2)[nH]n1 (stereo not given) | 4.609
Cc1csc(N2CCN(CCc3ccccn3)CC2C)n1 (stereo not given) | 3.431
CC(C)Cc1ccc(S(=O)(=O)Nc2ccc(=O)n(C)c2)cc1 | -23.57
Cc1ccsc1CN(CCN(C)C)C(=O)C1=NNC(=O)CC1 | -65.43
CCc1nn(C)c(Cl)c1CN1CCC2(C1)CN(C)C(=O)O2 (stereo not given) | 121.6
